# Article PMC5540273 (PLoS ONE, 2017)
# Columns and labels:
# Settings in all cases: concentration: 1 μM, replicates: in singlicate; n = 1
# [1] = test system: WNK4
# [2] = test system: T1, YANK1
# T1 construct: gene STK32A
# [3] = test system: T2, YANK2
# T2 construct: gene STK32B
# [4] = test system: T3, YANK3
# T3 construct: gene STK32C
# [5] = test system: T4, YES
# T4 construct: gene YES1
# [6] = test system: T5, YSK1
# T5 construct: gene STK25
# [7] = test system: T6, YSK4
# T6 construct: gene MAP3K19
# [8] = test system: ZAK
# [9] = test system: ZAP70
# [10] = test system: T7, p38-alpha
# T7 construct: gene MAPK14
# 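Note: KINOMEscan kinase panel screen.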
structure (smiles),measurement,setting,value
Cc1ccc(NC(=O)c2cccc(C#N)c2)cc1-c1ccc(C(=O)Nc2ccncc2)cc1 [GSK1398463],%Inh,[1],3%
same,%Inh,[2],14%
same,%Inh,[3],0%
same,%Inh,[4],11%
same,%Inh,[5],24%
same,%Inh,[6],9%
same,%Inh,[7],64%
same,%Inh,[8],12%
same,%Inh,[9],0%
same,%Inh,[10],47%
Fc1cccc(COc2ccc(Nc3ncnc4cc[nH]c34)cc2Cl)c1,%Inh,[1],28%
same,%Inh,[2],26%
same,%Inh,[3],0%
same,%Inh,[4],9%
same,%Inh,[5],20%
same,%Inh,[6],0%
same,%Inh,[7],18%
same,%Inh,[8],0%
same,%Inh,[9],0%
same,%Inh,[10],0%
Cn1cc(-c2ccc3c(c2)CCN3C(=O)Cc2cccc(C(F)(F)F)c2)c2c(N)ncnc21 [GSK2606414],%Inh,[1],0%
same,%Inh,[2],10%
same,%Inh,[3],0%
same,%Inh,[4],19%
same,%Inh,[5],0%
same,%Inh,[6],0%
same,%Inh,[7],34%
same,%Inh,[8],0%
same,%Inh,[9],0%
same,%Inh,[10],0%
CS(=O)(=O)CCNCc1nc(-c2ccc3ncnc(Nc4ccc(OCc5cccc(F)c5)c(Cl)c4)c3c2)cs1.Cl [GW583340],%Inh,[1],0%
same,%Inh,[2],0%
same,%Inh,[3],0%
same,%Inh,[4],0%
same,%Inh,[5],3%
same,%Inh,[6],0%
same,%Inh,[7],17%
same,%Inh,[8],91.6%
same,%Inh,[9],0%
same,%Inh,[10],18%
CNc1nccc(-c2c(-c3ccc(F)cc3)ncn2CCCN2CCOCC2)n1 [SB-222516],%Inh,[1],0%
same,%Inh,[2],0%
same,%Inh,[3],0%
same,%Inh,[4],0%
same,%Inh,[5],0%
same,%Inh,[6],0%
same,%Inh,[7],7%
same,%Inh,[8],6%
same,%Inh,[9],5%
same,%Inh,[10],13%
Cl.Fc1ccccc1COc1ccc(Nc2ncnc3ccc(-c4nnc(C(F)(F)F)o4)cc23)cc1Cl [GW424170],%Inh,[1],0%
same,%Inh,[2],3%
same,%Inh,[3],0%
same,%Inh,[4],3%
same,%Inh,[5],5%
same,%Inh,[6],0%
same,%Inh,[7],0%
same,%Inh,[8],1%
same,%Inh,[9],0%
same,%Inh,[10],0%
Nc1nc(-c2cccnc2)c(-c2ccnc3ccccc23)s1 [GW684083],%Inh,[1],39%
same,%Inh,[2],20%
same,%Inh,[3],18%
same,%Inh,[4],0%
same,%Inh,[5],18%
same,%Inh,[6],0%
same,%Inh,[7],60%
same,%Inh,[8],78%
same,%Inh,[9],0%
same,%Inh,[10],40%
CSc1nn2c(=O)cc(N3CCOCC3)nc2n1Cc1cccc(Cl)c1Cl [GSK2347225],%Inh,[1],0%
same,%Inh,[2],16%
same,%Inh,[3],7%
same,%Inh,[4],19%
same,%Inh,[5],31%
same,%Inh,[6],12%
same,%Inh,[7],0%
same,%Inh,[8],0%
same,%Inh,[9],0%
same,%Inh,[10],0%
O=C(Nc1ccccc1F)NC1CCN(c2ccnc(Nc3ccc(F)cc3)n2)C1 (stereo not shown) [GSK1379722],%Inh,[1],28%
same,%Inh,[2],0%
same,%Inh,[3],6%
same,%Inh,[4],21%
same,%Inh,[5],14%
same,%Inh,[6],2%
same,%Inh,[7],28%
same,%Inh,[8],0%
same,%Inh,[9],0%
same,%Inh,[10],6%
COC(=O)c1cccc(NC(=O)NCCNc2ccnc(Nc3ccc(F)cc3)n2)c1 [GSK1379883],%Inh,[1],36%
same,%Inh,[2],0%
same,%Inh,[3],20%
same,%Inh,[4],0%
same,%Inh,[5],14%
same,%Inh,[6],14%
same,%Inh,[7],8%
same,%Inh,[8],0%
same,%Inh,[9],0%
same,%Inh,[10],3%
Oc1ccc2ncnc(Nc3ccc(OCc4ccccc4)cc3)c2c1 [GI262866],%Inh,[1],14%
same,%Inh,[2],0%
same,%Inh,[3],0%
same,%Inh,[4],15%
same,%Inh,[5],0%
same,%Inh,[6],0%
same,%Inh,[7],7%
same,%Inh,[8],18%
same,%Inh,[9],0%
same,%Inh,[10],0%
CC(C)(C)c1ccc(-n2cnc3c(N)ncnc32)cc1 [SKF-97263],%Inh,[1],0%
same,%Inh,[2],0%
same,%Inh,[3],11%
same,%Inh,[4],11%
same,%Inh,[5],6%
same,%Inh,[6],0%
same,%Inh,[7],15%
same,%Inh,[8],10%
same,%Inh,[9],0%
same,%Inh,[10],0%
CCc1nc(-c2cccc(C)c2)c(-c2ccnc(NC(=O)c3ccccc3)c2)s1,%Inh,[1],18%
same,%Inh,[2],13%
same,%Inh,[3],41%
same,%Inh,[4],15%
same,%Inh,[5],19%
same,%Inh,[6],2%
same,%Inh,[7],23%
same,%Inh,[8],0%
same,%Inh,[9],0%
Nc1nc(-c2ccccn2)c(-c2ccnc3ccccc23)s1 [GW548057],%Inh,[1],88%
same,%Inh,[2],0%
same,%Inh,[3],7%
same,%Inh,[4],0%
same,%Inh,[5],13%
same,%Inh,[6],14%
same,%Inh,[7],4%
same,%Inh,[8],0%
same,%Inh,[9],4%
same,%Inh,[10],54%
Cl.O=S(=O)(c1cccc(F)c1)c1ccc(Nc2ncnc3cc(Br)sc23)cc1Cl [GSK306886],%Inh,[1],0%
same,%Inh,[2],0%
same,%Inh,[3],0%
same,%Inh,[4],0%
same,%Inh,[5],14%
same,%Inh,[6],30%
same,%Inh,[7],0%
same,%Inh,[8],6%
same,%Inh,[9],0%
same,%Inh,[10],42%
Clc1cccc(-c2nc(Nc3ccncc3)c3ccccc3n2)c1 [GW873004],%Inh,[1],0%
same,%Inh,[2],0%
same,%Inh,[3],0%
same,%Inh,[4],0%
same,%Inh,[5],34%
same,%Inh,[6],0%
same,%Inh,[7],0%
same,%Inh,[8],0%
same,%Inh,[9],0%
same,%Inh,[10],0%
Fc1cccc(COc2ccc(Nc3ncnc4sc(-c5ccc[nH]5)cc34)cc2Cl)c1 [GW707818],%Inh,[1],6%
same,%Inh,[2],13%
same,%Inh,[3],34%
same,%Inh,[4],0%
same,%Inh,[5],1%
same,%Inh,[6],0%
same,%Inh,[7],8%
same,%Inh,[8],0%
same,%Inh,[9],6%
same,%Inh,[10],44%
